Data: PubChem BioAssay AID1570 (National Center for Advancing Translational Sciences (NCATS), 2009)
Results filed as inconclusive are left out. Where a call stands in place of a potency, no number is given. Active and inactive are the calls of the source. The call rests on the fitted dose curve; in most records, active means well fitted inhibition curve with a large enough effect; inconclusive means small, poorly fitted or top-dose-only effect, or effect the other way; inactive means flat fitted curve, though single readings scatter.

Molecular target: Thyroid hormone receptor beta (Homo sapiens) (UniProt P10828)
Experiment: Concentration Response Confirmation Assay for Inhibitors of the Interaction of Thyroid Hormone Receptor and Steroid Receptor Coregulator 2, Fluorescein Fluoroprobe
Settings: TRbeta LBD / fluorescein-SRC2 peptide, fluorescence polarization, 5 h; series mostly up to 92.2 µM
Excerpt: NIH Molecular Libraries Probe Production Network [MLPCN] NIH Chemical Genomics Center [NCGC] MLPCN Grant: DK058080 Assay Provider: R. Kip Guy, St. Jude Children's Research Hospital NCGC Assay Overview: Thyroid receptor (TR) regulates many homeostatic processes including basal metabolism, cardiovascular function, body weight, and lipid trafficking. TR modulators are potential therapeutics for obesity and hyperlipidemias but current thyroid analogs have undesirable side effects, particularly cardiac stimulation. To identify inhibitors that specifically prevent the interaction of TR with the steroid receptor coregulator 2 (SRC2), a fluorescence polarization assay was screened (Arnold et al., 2006). […] Small molecule inhibitors that block the interaction of TR and SRC2 are detected by a decrease in fluorescence polarization. […]
NCGC Assay Protocol Summary: Five uL/well 0.6 uM TRbeta and 20 nM SRC2 Fluorescein in protein buffer (20mM Tris hydrochloride, 100mM NaCl, 10% glycerol, 1mM EDTA, 0.01% NP-40, 1mM DTT, 1uM T3 and 5% DMSO) was dispensed into black solid 1536-well plates (Grenier) using a solenoid-based dispenser. […] The plates were read by an Envision (Perkin Elmer) to detect fluorescence polarization of SRC2 Fluorescein (480 nm excitation and 535 nm emission). […]

Thyroid hormone receptor beta (Homo sapiens), sequence (P10828 whole entry, looked up): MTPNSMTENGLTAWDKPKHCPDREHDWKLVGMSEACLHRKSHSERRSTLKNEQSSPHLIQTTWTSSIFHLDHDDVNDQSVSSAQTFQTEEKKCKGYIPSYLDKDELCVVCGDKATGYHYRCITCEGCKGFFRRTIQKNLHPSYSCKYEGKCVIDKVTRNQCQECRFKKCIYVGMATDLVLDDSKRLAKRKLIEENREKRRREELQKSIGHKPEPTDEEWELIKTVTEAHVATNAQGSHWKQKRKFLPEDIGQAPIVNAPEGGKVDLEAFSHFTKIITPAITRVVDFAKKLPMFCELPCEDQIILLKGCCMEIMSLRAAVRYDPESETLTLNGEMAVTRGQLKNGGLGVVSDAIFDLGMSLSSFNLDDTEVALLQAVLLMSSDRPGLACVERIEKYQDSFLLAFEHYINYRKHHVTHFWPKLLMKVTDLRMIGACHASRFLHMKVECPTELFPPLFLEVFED

SMILES	Potency
COP(=S)(OC)Oc1ccc([N+](=O)[O-])cc1	14.1 µM (active)
CCn1nc(-c2cccs2)nc2c(=O)n(C)c(=O)nc1-2	inactive
